# PubChem BioAssay
# The source made the active and inactive calls.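 The calls were made as follows: active = RAM network inhibition above 8.4% in each of two replicates, 3 SD over the compound average; inconclusive = above 8.4% inhibition in only one replicate; inactive = 8.4% inhibition or less in each replicate.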
# Experiment: RAM signaling pathway blockade in yeast – S. cerevisiae, Pdr1DBD-CYC8 efflux-inhibited sensitized strain, primary screen (AID 1298);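 also: 0% = DMSO untreated cells without growth and 100% = 10 µM 1-NA-PP1 full growth; higher means more yeast growth rescued from 5-FOA killing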
# Conditions: S. cerevisiae cbk1-as DSE1-URA3 strain, 5-FOA growth OD615, 2 d; at 50 µM; hits give high values
row,SMILES,RAM network inhibition
1,CCOC(=O)c1ccc(NS(=O)(=O)c2ccc3c(c2)oc(=O)n3C)cc1,2.11% (inactive)
2,O=C(Nc1ccc2c(c1)OCCO2)NC1CCCCC1,-0.57% (inactive)
3,O=C(CSc1nnnn1-c1ccccc1Cl)Nc1ccc2c(c1)OCCO2,5.58% (inactive)
4,COc1ccc(-c2nc(CSCC(=O)NCc3ccc4c(c3)OCO4)c(C)o2)cc1OC,6.3% (inactive)
5,Cc1cnc(NC(=O)CSc2nnc(COc3c(C)cccc3C)o2)s1,0.63% (inactive)
6,Cc1cccc(C2CC(c3ccccc3)Nc3nc(N)nn32)c1 (stereo not given),0.21% (inactive)
7,CCc1ccccc1N1CC23C=CC(O2)C(C(=O)O)C3C1=O (stereo not given),1.2% (inactive)
8,CCOC(=O)C1CCN(Cc2ccc(F)c(Br)c2)CC1,-0.36% (inactive)
9,CCOc1ccccc1N1Cc2cc(C)c(C)cc2C1,2.05% (inactive)
10,CCN1CCN(C(CNC(=O)c2ccc3c(c2)OCO3)c2cccnc2)CC1 (stereo not given),5.59% (inactive)
11,O=C(NCCSc1c[nH]c2ccccc12)c1ccco1,0.88% (inactive)
12,COCCNC(=O)CN(C)S(=O)(=O)c1ccc(Br)cc1,3.01% (inactive)
13,COc1cc(C(=O)Nc2cccc(-c3nncn3C)c2)cc(OC)c1OC,1.54% (inactive)
14,CN1CCN(Cc2nc3c(c(=O)n(C)c(=O)n3C)n2Cc2ccccc2Cl)CC1,4.45% (inactive)
15,O=C(OCCN=C1NS(=O)(=O)c2ccccc21)C1CC(=O)N(c2ccc(Cl)cc2)C1 (stereo not given),-0.53% (inactive)
16,COc1cccc2cc(C(=O)OC3CCN(C)CC3)c(=O)oc12,2.9% (inactive)
17,Cc1cccc(N2C(=O)CC(N3CCN(c4cccc(C(F)(F)F)c4)CC3)C2=O)c1 (stereo not given),5.57% (inactive)
18,O=c1c2ccccc2nc2n1CCN2,-0.47% (inactive)
19,CCOC(=O)C1=C(C)Nc2nnnn2C1c1ccc(OC)c(Br)c1 (stereo not given),0.79% (inactive)
20,COc1ccc(-n2c(Cc3cccn3C)nnc2SCC(N)=O)cc1,0.63% (inactive)

row,SMILES,RAM network inhibition
1,COc1ccccc1NC(=O)CSc1nnc(Cc2cccn2C)n1-c1ccc(F)cc1,2.25% (inactive)
2,CC(=O)Nc1cccc(Oc2nc(C)cc(C)c2C#N)c1,0.78% (inactive)
3,COc1ccc(CNC(=O)c2ccc(CN3CCOCC3)cc2)cc1,0.16% (inactive)
4,Cc1cc(OCC(=O)NCCO)cc(C)c1Cl,6.24% (inactive)
5,COc1ccc(C)cc1S(=O)(=O)N1CCN(S(=O)(=O)c2cc(C)ccc2OC)CC1,3% (inactive)
6,CCCCC(NS(=O)(=O)c1ccc(OC)cc1)C(=O)O (stereo not given),3.29% (inactive)
7,CCOc1ccc(Cn2nnc(C(=O)Nc3ccc(OC)cc3OC)c2N)cc1,4.87% (inactive)
8,Cc1cc(C)c(NC(=O)CSc2nc3c(c(=O)n2C)SC(C)C3)c(C)c1 (stereo not given),4.95% (inactive)
9,COc1ccccc1N1C(=O)CCC1(C#N)c1ccccc1 (stereo not given),2.81% (inactive)
10,CCOc1ccc(N(CC(=O)NC2CCCC(C)C2C)S(=O)(=O)c2c(C)noc2C)cc1 (stereo not given),6.62% (inactive)
11,CCN1C(=O)c2ccccc2S(=O)(=O)c2ccc(C(=O)NCc3cccnc3)cc21,1.98% (inactive)
12,Cc1ccc(C(=O)CC2(O)C(=O)N(C)c3ccc(Br)cc32)c(C)c1 (stereo not given),4.59% (inactive)
13,CCN1CCN(C(=O)c2cn(CC)c3ccc(S(=O)(=O)N(C)C)cc3c2=O)CC1,-1.09% (inactive)
14,COc1ccc(OC)c(NC(=O)CSc2nnc(Cc3cccn3C)n2-c2ccc(F)cc2)c1,2.89% (inactive)
15,CCOc1ccc(-c2nnc(SCC(=O)N3CCN(c4ccccc4)CC3)o2)cc1,3.72% (inactive)
16,COCCCN(C)C1CCN(C(=O)Nc2ccc(F)cc2)CC1,8.93% (inactive)
17,COc1cccc(C2CC(=O)Nc3c2c(=O)n(C)c(=O)n3C)c1OC (stereo not given),7.39% (inactive)
18,CCCC(=O)C1=C(N(C)c2ccccc2)CC(C)(C)C(C(=O)OC)C1=O (stereo not given),0.26% (inactive)
19,CC(=O)N1c2c(cc(Br)cc2S(=O)(=O)NCC2COc3ccccc3O2)CC1C (stereo not given),0.61% (inactive)
20,CCCCNC(=O)Cn1c(=O)n(C)c2ccccc21,-1.79% (inactive)
